# From PubChem BioAssay AID2205 (University of Pittsburgh Molecular Library Screening Center, 2009)
# In all, about 200,000 compounds went through this assay and about 1,600 (0.8%) were called active.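 Rule for the calls: active = plate Z-score above 3 for both tubulin-high and condensed-nucleus cell shares, with cell loss under 80%, at 10 µM; inactive = the rest, inconclusive results apart.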 Only a selection was taken, and actives are over-represented in it overall.
# Test: tubulin staining increase by stabilizing compounds – imaging, high-content imaging, primary screen (AID 2205);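 for % tubulin-high responders: anti alpha tubulin signal scored within the nucleus-defined area of each cell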;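 for toxicity: 0% = mean cell density of plate MIN control wells and 100% = no cells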
# Conditions: HeLa tubulin immunostaining HCS, 24 h, at 10 µM; % Hoechst-high responders: measured here: nuclear condensation Hoechst responders, stronger effect = higher value, share of cells brighter than vehicle mean+2SD; % tubulin-high responders: stronger effect = higher value, share of cells brighter than vehicle mean+2SD; toxicity: measured here: cytotoxicity by cell density
Compound,% Hoechst-high responders [%],% tubulin-high responders,toxicity [%]
Cc1ccccc1-c1nc(C#N)c(NCc2ccco2)o1,2.06,1.4% (inactive),7.65
OCC1(CCOc2ccccc2)CCN(Cc2cn[nH]c2-c2ccccc2)CC1,2.29,2.29% (inactive),7.78
C[n+]1ccccc1C1CCCC/C1=N\Nc1ccc([N+](=O)[O-])cc1[N+](=O)[O-] (stereo not drawn),1.98,5.56% (inactive),5.84
O=C(COC(=O)/C=C/c1nc2ccccc2s1)Nc1ccccc1Oc1ccccc1,2.41,2.82% (inactive),3.33
O=C(Nc1ccn(Cc2ccccc2)n1)c1n[nH]c([N+](=O)[O-])c1Cl,13.3,9.59% (active),24.4
Fc1c(F)c(C(F)(F)F)c(F)c(F)c1N1CCN(c2ccc3nnc(C(F)(F)F)n3n2)CC1,7.05,6.71% (active),8.52
NC(=O)c1ccccc1N(Cc1ccccc1)S(=O)(=O)c1ccccc1,0.852,1.16% (inactive),4.6
CCOC(=O)c1c(C)[nH]c(C(=O)COc2ccc3c(c2)OCO3)c1C,3.29,2.42% (inactive),11.4
O=C(CN1CCN(Cc2ccc(F)cc2Cl)C1=O)NCc1cccs1,1.49,1.68% (inactive),2.53
Cc1cc2cc3c(cc2nc1SCC(=O)Nc1c(C)cccc1C)CCC3,34.5,47% (active),36.2
CC(=O)c1ccc(Oc2cc(C)nc(-n3nc(C)cc3C)n2)cc1,57.9,17.9% (active),18.9
O=C(Nc1ccn(Cc2ccc(F)cc2)n1)c1ccncc1,1.77,2.77% (inactive),3.59
CCCOC(=O)c1[nH]c2c(c1C)C(=O)CC(c1cccs1)C2 (stereo not drawn),49.4,25.2% (active),48.6
O=c1cc(-c2ccccc2)[nH]c2cc(F)ccc12,48.5,14.7% (inactive),37.5
C=C(C)COc1ccc(-c2n[nH]c(C)c2-c2ccccc2)c(O)c1,2.28,3.77% (inactive),27.6
CC(=O)Nc1ccc(S(=O)(=O)NC2(C(F)(F)F)C(=O)NC(C)=C2C#N)cc1 (stereo not drawn),0.651,0.947% (inactive),1.71
CC1CCN(c2ccc([N+](=O)[O-])cc2C(N)=O)CC1,1.09,5.37% (inactive),13
CCCCCCCC[n+]1cccc(C(=O)N2c3c(nc(N)[nH]c3=O)NC(C)C2C)c1 (stereo not drawn),2.15,1.56% (inactive),7.45
CCOC(=O)CSC1=C(C#N)C(c2ccco2)C(C(=O)OCc2ccccc2)=C(C)N1 (stereo not drawn),31.7,50.8% (active),30
COc1ccc(OC)c(Nc2nc(-c3ccc(O)c(O)c3)cs2)c1,33.9,34% (active),37
CCOC(=O)c1sc2nc(CSCC(=O)OCc3ccc(C(=O)OC)o3)[nH]c(=O)c2c1C,1.26,1.86% (inactive),6.86

Compound,% Hoechst-high responders [%],% tubulin-high responders,toxicity [%]
CCOC(=O)c1ccccc1NS(=O)(=O)c1ccc(OC)cc1,15.7,39.6% (active),61.3
Cc1cccc(CSc2nnc(NC(=O)CSc3nnc(C)s3)s2)c1,1.18,2.97% (inactive),12.2
NS(=O)(=O)c1ccc(CCNC(=O)CCCn2c(SCC(=O)N3CCCC3)nc3ccsc3c2=O)cc1,2.7,1.43% (inactive),6.34
CC1CCc2c(sc3nc4n(c(=O)c23)CCS4)C1 (stereo not drawn),1.5,1.55% (inactive),8.83
O=c1[nH]c(N2CCN(Cc3ccc4c(c3)OCO4)CC2)nc2c1CCCC2,3.51,5.89% (inactive),3.65
Cc1[nH]n(-c2ccccc2)c(=O)c1/C=N/NC(=O)c1ccoc1C,1.51,1.79% (inactive),2.88
COc1ccccc1NC1=NC2(CCCC2)N=C(N)N1,1.77,2.5% (inactive),14.7
CCn1cc(CN2CCCC(CNS(=O)(=O)Cc3ccccc3)C2)cn1 (stereo not drawn),2.22,3.89% (inactive),8.22
CCOc1ccc(Br)cc1S(=O)(=O)Nc1ccc(C(=O)OC(C)C(=O)N(C)c2ccccc2)cc1 (stereo not drawn),0.626,6.66% (inactive),0.658
COc1ccc(/C=C/C(=O)Nc2ccc3c(c2)OCCO3)cc1OC,1.93,1.43% (inactive),9.72
Cc1ccc(S(=O)(=O)N(C)C)cc1NC(=O)c1ccccc1Br,2.26,1.77% (inactive),6.59
Cn1cccc1/C=N/NC(=O)c1ccc(OC(F)(F)C(F)F)cc1,2.53,6.72% (inactive),7.37
COc1ccc(C(=O)Nc2ccc(F)cc2F)cc1,1.66,1.84% (inactive),2.01
Nc1c(C(=O)O)cnn1-c1ccccc1,1.87,1.93% (inactive),3.6
CCOC(=O)N1CCN(S(=O)(=O)c2ccc(C(=O)Nc3ccc(F)cc3F)cc2)CC1,35.2,29.1% (active),67.6
CCC1(CC)Cc2ccccc2-c2nc3ccccc3c(=O)n21,1.65,4.36% (inactive),6.77
CSc1ccc(/C=N\NC(=O)CC(=O)NC(C)C)cc1,1.95,3.08% (inactive),8.56
Cc1ccc2nc(-c3cccc(Br)c3)cc(C(=O)Nn3cnnc3)c2c1,3.03,6.01% (inactive),5.1
COC(=O)N/N=C/c1cn(CCCOc2ccc(C)cc2)c2ccccc12,1.65,1.39% (inactive),0.806
CCN(CC)C(=O)C(=O)c1cn(CC(=O)NCc2ccc3c(c2)OCO3)c2ccccc12,2.88,3.53% (inactive),7.75
